The full list was thinned out, with hits kept by preference.
Shiga toxin inh: blocks Shiga toxin action in Vero cells; Vero cells, Shiga toxin protein synthesis inhibition reporter; inhibition, % at 38.7 µM; 290,000 tested, 9.2% active; AID 2315; in the data active = inhibition mostly above about 28%, no sharp cut-off; inactive = mostly below about 43%
MARV entry inh: Marburg virus entry inhibition. 300,000 tested, 1.8% active. Marburg virus pseudotyped entry inhibition, cell reporter. Potency, µM (highest dose often 37.8 µM), most hits filed as inhibitors; calls by dose curve; tested in HEK293 cells
CHX counter: counter-screen hit for Shiga toxin inhibitors, cycloheximide; 300,000 tested, 12% active; cell reporter, cycloheximide protein synthesis inhibition counterscreen; AID 2314; max response, %; in the data active = max response mostly above about 13%, no sharp cut-off; inactive = mostly below about 14%; note: read at 38.3 µM for the half of the compounds with a filed dose
LASV entry inh: blocks Lassa virus binding to or entry into cells; AID 540256; 300,000 tested, 1.2% active; Lassa virus pseudotype entry inhibition, cell reporter; Potency, µM (doses to about 37.9 µM), most hits filed as inhibitors; calls by dose curve; tested in HEK293 cells; note: nearly all actives have a fitted effect of over 50% in size
Vaccinia Venus: inhibitors of vaccinia virus (Venus reporter). Vaccinia virus Venus reporter expression, fluorescence. Potency, µM (titrated, usually from 36.5 µM), actives largely listed as inhibitors. 330,000 tested, 0.46% active. AID 720580; calls by dose curve; tested in A549 cells; note: nearly all actives have a fitted effect of over 30% in size
VACV mCherry inh: inhibitors of vaccinia virus infection (mCherry reporter signal); AID 720579; Potency, µM (highest dose often 36.5 µM), usual class: inhibitors; Vaccinia virus mCherry reporter infection, fluorescence; 310,000 tested, 0.63% active; calls by dose curve; tested in A549 cells; note: nearly all actives have a fitted effect of over 35% in size
Numbers stand for hits; n = inactive; u = inconclusive; x = not tested or not shown; [ ] = another dose, or the depositor's remark.

SMILES | Shiga toxin inh | MARV entry inh | CHX counter | LASV entry inh | Vaccinia Venus | VACV mCherry inh
O=C(CN1C(=O)c2ccccc2C1=O)c1ccc(F)cc1 | n | n | 26 | u | n | n
CCCOc1ccccc1/C=C1\SC(N)=NC1=O | n | n | n | n | u | u
Cc1ccc(NC(=O)c2ccc(NC(=O)C3CCCCC3C(=O)O)cc2)cc1 (configuration not stated) | 75 | x | 30 | x | x | x
CC(=O)c1cccc(N2Cc3ccccc3C2=NC(=O)CCl)c1 | n | u | 25 | u | n | n
O=C(Cn1nc(C(=O)O)c2ccccc2c1=O)c1c[nH]c2ccccc12 | 35 | n | 9.4 | n | n | n
Cc1ccc(COc2ccccc2-c2cc(C(=O)N/N=C/c3cccnc3)[nH]n2)cc1 | n | u | n | 8.9µM | n[7.34 µM] | u
O=C(/C=C/c1ccccc1)NCc1ccc2c(c1)OCO2 | n | n | 22 | n | n | n
O=C(NNC(=O)C(O)(c1ccccc1)c1ccccc1)C1CC1 | n | n | n | n | n | n
COc1ccccc1N1CCN(C(=O)CCn2cnc3onc(-c4ccc(F)cc4)c3c2=O)CC1 | x | x | x | n | n | n
COc1ccc(C(=O)NCc2nnc(SCC(=O)Nc3ccccc3)n2-c2ccc(F)cc2)cc1 | x | n | x | u | n | n
Cc1cccc(NC(=O)/C=C/c2ccc([N+](=O)[O-])s2)c1 | n | u | n | u | n | n
COC(=O)Cc1ccc2c3ccccc3n(C)c2c1 | n | n | 25 | n | n | n
Cc1cc(CNC(=O)COc2ccccc2)c2ccccc2n1 | n | u | 17 | u | n | n
CCc1nn(CC(=O)N2CCN(c3cccc(Cl)c3)CC2)c(=O)c2cc3sccc3n12 | x | u | x | x | n | n
OC(C#Cc1ccccn1)c1cccs1 (configuration not stated) | 48.0 | u | 50.7 | n | n | n
CC(C)COc1nc2ccccc2nc1[C@H](C#N)C(=O)NC1CCCCC1 | x | n | x | x | x | x
O=C(/C=C/c1ccc(Cl)cc1Cl)NC(=S)Nc1ccccn1 | 86 | u | 38 | u | n | x
Oc1ccc(-c2nccc(-c3cccs3)n2)cc1 | 133.1 | n | 58.3 | n | n | n
Cc1onc(-c2ccccc2)c1C(=O)Nc1nc2c(s1)CCCC2 | n | n | 32 | n | x | x
O=C(c1ccc(Cn2c(=S)[nH]c3ccc(N4CCOCC4)cc3c2=O)cc1)N1CCN(c2ccc(F)cc2)CC1 | 88 | u | 37 | n | n | n
CCn1cc(/C=N/NC(=O)c2cc3c(ccc4ccccc43)o2)c2ccccc21 | n | n | n | n | n | n
O=C(CCc1ccccc1)N/N=C/c1cccc(O)c1 | n | x | 15 | x | n | n
CC(C)(C)NC(=O)C(c1ccc(O)cc1)N(C(=O)CCC(=O)Nc1nccs1)c1cccc(F)c1 (configuration not stated) | n | 2.3µM | n | n | n | n
Cc1ccn2c(c1)nc(=O)c1cc(S(=O)(=O)N3CCCCC3)c(Cl)cc12 | x | n | x | n | n | n
Cc1ccc(CCNC(=O)c2cc(-c3ccncc3)nc3ccccc23)cc1 | n | x | n | x | n[7.34 µM] | n[7.34 µM]
SMILES | Shiga toxin inh | MARV entry inh | CHX counter | LASV entry inh | Vaccinia Venus | VACV mCherry inh
O=C1NC(c2ccc(Cl)cc2)Nc2ccccc21 (configuration not stated) | n | n | n | u | n | n
Cc1ccc2cc(CN(C(=O)c3ccco3)c3ccccc3)c(=O)[nH]c2c1 | n | n | 23 | n | n | x
CCCCNC(=O)c1cc2cc(OC)ccc2[nH]1 | n | x | 14 | x | x | x
COc1ccc(OC)c(-c2c(C#N)c(N)nc3c2c(=O)nc2sccn23)c1 | n | n | n | n | n | n
COc1ccc(-c2nc(NC(=O)C3=NN(c4cccc(C)c4)C(=O)CC3)sc2C)cc1 | n | x | 17 | x | n | n
Cc1cc(NC(=O)CCSc2ccccc2)no1 | 36.0 | u | 23.7 | n | n | n
O=C(NC(=S)NN1CCCCC1c1cccnc1)c1ccc(Cl)cc1Cl (configuration not stated) | n | n | n | n | n | n
CCN(CC)c1ncnnc1-c1ccccc1 | n | n | n | n | n | n
CCc1cc(C(=O)NNC(=S)NCc2ccccc2)cs1 | n | n | n | n | n | n
CCN(CC)c1ccc(NS(=O)(=O)c2ccc(-c3coc(C)n3)cc2)c(C)c1 | x | x | x | u | n | n
COc1ccc(/C(C)=N/NC(=O)c2ccncc2)cc1 | n | x | n | x | x | x
Cc1ccc2c(c1C)NC(=O)C21N2CCCC2C(C(=O)c2ccc3ccccc3c2)C12C(=O)Nc1ccccc12 (configuration not stated) | n | x | 56 | x | x | x
COc1ccccc1CN1CC(C(=O)NCCN(C)CCc2ccccc2)CCC1=O (configuration not stated) | n | u | n | 5.6µM | n | n
CCc1nnc(SCC(=O)Nc2cc(Cl)c(OC)cc2OC)c2cc3oc(C)cc3n12 | x | x | x | u | n | n
CN(Cc1ccccc1)c1ccc(-c2nc(-c3ccco3)no2)cc1[N+](=O)[O-] | x | n | x | n | n | n
CC(=O)Nc1ccc(OCc2cccc([N+](=O)[O-])c2)cc1 | 82 | n | 29 | u | n | n
